Test results: PubChem BioAssay (NCATS)
Records with an inconclusive call do not appear. Calls of active or inactive are those of the source. Unless noted, the call rests on the fitted dose curve.

Tests used:
[1] = target: Bile acid receptor (Homo sapiens) (UniProt Q96RI1); test: qHTS assay for small molecule antagonists of farnesoid X receptor signaling (AID 588526); further: on the % scale 0 is the no-effect control and ±100 the full control effect
How it was run: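 Antagonist mode: titrated compounds tested against chenodeoxycholic acid stimulation (normalized to 50 uM CDCA and DMSO) in GeneBLAzer HEK293T cells for 16 h. Beta-lactamase read by CCF4 fluorescence; IC50 from Hill fits.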

[2] = target: Bile acid receptor (Homo sapiens) (UniProt Q96RI1); test: qHTS assay for small molecule agonists of farnesoid X receptor signaling (AID 588527); settings: HEK293T FXR-UAS-bla, beta-lactamase ratio, 16 h; activation: stronger effect = higher value;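 further: series mostly up to about 77 µM; 0% = vehicle basal and 100% = reference agonist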
How it was run: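 FXR-UAS-bla HEK293T cells (10% dialyzed FBS) preincubated 5-7 h at 37 C, then compounds at up to 92 uM for 16 h at 37 C. CCF4 beta-lactamase read-out after 2 h RT. Normalized to chenodeoxycholic acid (100 uM) and DMSO; Hill fit gave EC50 and efficacy.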

[3] = target: Glucocorticoid receptor (Homo sapiens) (UniProt P04150); test: qHTS assay for small molecule agonists of glucocorticoid receptor signaling (AID 588532; active means well fitted curve in the direction sought with a large enough effect in the signal ratio, with a control signal flat; the % refers to the signal ratio;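 further: 100% = dexamethasone at 0.1 µM and 0% = DMSO only wells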); settings: HeLa MMTV-bla, beta-lactamase ratio, agonist, 18 h; activation: stronger effect = higher value, percent of dexamethasone control, DMSO zero
Sequence of Glucocorticoid receptor (Homo sapiens) (P04150 whole entry, looked up): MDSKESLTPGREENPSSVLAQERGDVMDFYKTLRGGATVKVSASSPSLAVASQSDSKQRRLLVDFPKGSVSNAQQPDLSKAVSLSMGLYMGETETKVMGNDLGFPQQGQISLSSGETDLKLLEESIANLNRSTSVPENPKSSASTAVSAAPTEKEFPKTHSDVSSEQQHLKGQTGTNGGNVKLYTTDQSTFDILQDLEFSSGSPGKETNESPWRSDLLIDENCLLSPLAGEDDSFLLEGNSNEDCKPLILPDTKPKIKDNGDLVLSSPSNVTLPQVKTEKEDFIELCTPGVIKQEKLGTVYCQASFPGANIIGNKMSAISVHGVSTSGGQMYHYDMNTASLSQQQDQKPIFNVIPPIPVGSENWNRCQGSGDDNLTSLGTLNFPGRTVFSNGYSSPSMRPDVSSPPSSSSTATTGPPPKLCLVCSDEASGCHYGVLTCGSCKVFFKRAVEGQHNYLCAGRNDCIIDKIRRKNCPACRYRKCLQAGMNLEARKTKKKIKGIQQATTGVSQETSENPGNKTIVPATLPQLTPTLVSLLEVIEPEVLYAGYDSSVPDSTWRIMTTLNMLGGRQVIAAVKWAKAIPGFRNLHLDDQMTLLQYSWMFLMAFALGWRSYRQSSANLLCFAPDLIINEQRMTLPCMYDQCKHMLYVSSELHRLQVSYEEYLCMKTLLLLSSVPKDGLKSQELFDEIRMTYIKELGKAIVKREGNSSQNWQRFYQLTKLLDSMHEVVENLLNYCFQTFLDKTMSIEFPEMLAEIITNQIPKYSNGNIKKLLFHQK
How it was run: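 MMTV-bla HeLa beta-lactamase reporter cells in 1% charcoal/dextran FBS medium, compounds up to 92 uM for 18 h at 37 C, CCF4 readout; normalized to 0.1 uM dexamethasone (100%), EC50 and efficacy from Hill fits.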

[4] = target: Peroxisome proliferator-activated receptor delta (Homo sapiens) (UniProt Q03181); test: qHTS assay for small molecule agonists of peroxisome proliferator-activated receptor delta signaling (AID 588534);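 further: 0% = DMSO basal wells and 100% = positive control agonist at 10 µM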
Sequence of Peroxisome proliferator-activated receptor delta (Homo sapiens) (Q03181 whole entry, looked up): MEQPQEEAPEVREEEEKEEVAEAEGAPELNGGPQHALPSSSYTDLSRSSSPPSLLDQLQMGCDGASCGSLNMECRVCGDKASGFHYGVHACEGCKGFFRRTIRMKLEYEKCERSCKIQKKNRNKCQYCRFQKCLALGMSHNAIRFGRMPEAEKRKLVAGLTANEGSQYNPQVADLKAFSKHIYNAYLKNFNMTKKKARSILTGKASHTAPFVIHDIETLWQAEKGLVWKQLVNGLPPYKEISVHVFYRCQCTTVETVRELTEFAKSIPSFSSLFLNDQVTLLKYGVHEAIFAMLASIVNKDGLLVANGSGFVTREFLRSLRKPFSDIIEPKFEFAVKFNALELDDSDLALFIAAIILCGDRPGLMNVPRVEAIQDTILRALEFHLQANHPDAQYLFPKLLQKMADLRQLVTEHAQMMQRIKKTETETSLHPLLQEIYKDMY
How it was run: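 Agonist-mode beta-lactamase reporter readout (CCF4 dye, 2 h at RT) after 18 h at 37 °C exposure to a titration; Hill-equation fitting gave EC50 and maximal response.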

[5] = qHTS assay for small molecule antagonists of peroxisome proliferator-activated receptor delta signaling (AID 588535; active means well fitted inhibition curve with a large enough effect in the signal ratio, with a control signal flat, not every such curve was filed as active; the % refers to the signal ratio;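 on max response: cells co-treated with a PPAR-delta agonist as stimulator during compound exposure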); settings: HEK293T PPARd-UAS-bla, beta-lactamase FRET ratio, 18 h; 460 nm channel
How it was run: (§1)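 Fluorescence from CCF4-loaded GeneBLAzer PPAR-delta-UAS-bla HEK293T cells (2 hrs RT loading) quantified reporter inhibition after an 18 hr, 37 C compound exposure across a titration.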

[6] = target: Peroxisome proliferator-activated receptor delta (Homo sapiens) (UniProt Q03181); test: as above
How it was run: as §1

[7] = target: Vitamin D3 receptor (Homo sapiens) (UniProt P11473); test: qHTS assay for small molecule antagonists of vitamin D receptor signaling (AID 588541);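 further: receptor activated by calcitriol during compound treatment; series mostly up to about 77 µM; on the % scale 0 is the no-effect control and ±100 the full control effect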
Sequence of Vitamin D3 receptor (Homo sapiens) (P11473 whole entry, looked up): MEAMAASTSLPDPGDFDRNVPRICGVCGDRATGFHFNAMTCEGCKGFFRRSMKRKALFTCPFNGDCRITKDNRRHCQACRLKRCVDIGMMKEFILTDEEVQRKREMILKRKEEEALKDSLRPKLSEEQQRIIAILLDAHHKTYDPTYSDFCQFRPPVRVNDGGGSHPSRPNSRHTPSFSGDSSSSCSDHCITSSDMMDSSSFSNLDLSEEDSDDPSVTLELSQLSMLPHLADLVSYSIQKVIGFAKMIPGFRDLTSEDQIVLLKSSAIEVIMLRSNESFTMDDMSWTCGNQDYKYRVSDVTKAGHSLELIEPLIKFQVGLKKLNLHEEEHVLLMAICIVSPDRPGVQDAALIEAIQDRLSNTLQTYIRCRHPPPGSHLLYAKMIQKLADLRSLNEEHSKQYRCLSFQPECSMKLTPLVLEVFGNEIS
How it was run: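 VDR-UAS-bla HEK293T cells in 2% charcoal-stripped FBS were stimulated with 1-alpha,25-dihydroxyvitamin D3 (3 nM final) plus compound for 16 h at 37 C. The beta-lactamase CCF4 readout was normalized to 50 nM agonist and DMSO, and Hill fits gave IC50.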

[8] = target: Vitamin D3 receptor (Homo sapiens) (UniProt P11473); test: qHTS assay for small molecule agonists of vitamin D receptor signaling (AID 588543);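 further: 0% = DMSO basal and 100% = reference agonist control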
How it was run: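 β-lactamase reporter, VDR-UAS-bla HEK293T, agonist mode. Cells plated 5 h at 37 °C, compound titration 16 h at 37 °C, CCF4 dye 2 h RT, ratio 460/530 nm. Hill fit → EC50, efficacy vs 50 nM 1α,25-(OH)2D3.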

[9] = qHTS assay for small molecule agonists of retinoid X receptor alpha signaling (AID 588544); settings: HEK293T RXRa-UAS-bla, beta-lactamase reporter, 18 h; 530 nm emission;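 on activation: 0% = DMSO basal wells and 100% = reference agonist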
[10] = target: Retinoic acid receptor RXR-alpha (Homo sapiens) (UniProt P19793); test: as above
Sequence of Retinoic acid receptor RXR-alpha (Homo sapiens) (P19793 whole entry, looked up): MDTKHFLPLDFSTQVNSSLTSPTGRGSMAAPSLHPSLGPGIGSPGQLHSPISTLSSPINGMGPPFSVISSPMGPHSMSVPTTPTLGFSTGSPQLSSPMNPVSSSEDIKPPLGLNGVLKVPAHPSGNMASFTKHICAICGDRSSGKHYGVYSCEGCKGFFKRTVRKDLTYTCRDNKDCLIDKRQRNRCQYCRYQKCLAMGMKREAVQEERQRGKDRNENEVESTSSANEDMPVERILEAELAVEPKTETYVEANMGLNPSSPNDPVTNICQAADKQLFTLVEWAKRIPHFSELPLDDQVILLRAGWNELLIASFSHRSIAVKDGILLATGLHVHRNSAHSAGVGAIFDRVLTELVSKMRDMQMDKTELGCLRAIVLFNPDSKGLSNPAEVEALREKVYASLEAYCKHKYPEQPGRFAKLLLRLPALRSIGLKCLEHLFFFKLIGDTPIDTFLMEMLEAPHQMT

[11] = target: Thyroid hormone receptor beta (Homo sapiens) (UniProt P10828); test: qHTS assay for small molecule agonists of thyroid hormone receptor beta signaling (AID 588545);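 further: 0% = DMSO only and 100% = 10 nM T3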
Sequence of Thyroid hormone receptor beta (Homo sapiens) (P10828 whole entry, looked up): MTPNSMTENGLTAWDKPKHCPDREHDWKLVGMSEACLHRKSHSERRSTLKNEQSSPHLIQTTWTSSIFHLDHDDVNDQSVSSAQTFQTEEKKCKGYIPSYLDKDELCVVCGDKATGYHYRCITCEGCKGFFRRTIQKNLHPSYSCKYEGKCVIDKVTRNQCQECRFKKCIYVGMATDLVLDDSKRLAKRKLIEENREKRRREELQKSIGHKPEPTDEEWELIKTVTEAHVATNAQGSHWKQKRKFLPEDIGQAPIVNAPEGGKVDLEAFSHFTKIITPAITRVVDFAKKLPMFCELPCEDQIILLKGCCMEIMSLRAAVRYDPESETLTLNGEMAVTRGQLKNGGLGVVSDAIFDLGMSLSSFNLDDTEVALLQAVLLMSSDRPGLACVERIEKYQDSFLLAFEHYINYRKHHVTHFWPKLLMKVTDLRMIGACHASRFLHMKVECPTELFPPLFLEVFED
How it was run: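 TR-UAS-bla GripTite HEK 293 cells (2500/well, medium with 2% charcoal/dextran FBS) were treated in agonist mode for 18 h at 37 C, titrated. Beta-lactamase was read by CCF4 ratio after 2 h; normalized to 10 nM T3 (100%) and DMSO, Hill-fitted for EC50 and efficacy.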

[12] = target: Thyroid hormone receptor beta (Homo sapiens) (UniProt P10828); test: qHTS assay for small molecule antagonists of thyroid hormone receptor beta signaling (AID 588547; active means well fitted inhibition curve with a large enough effect in the signal ratio, with a control signal flat, not every such curve was filed as active; the % refers to the signal ratio;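 further: cells stimulated with 0.4 nM T3 agonist during compound exposure; series mostly up to about 77 µM; on the % scale 0 is the no-effect control and ±100 the full control effect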); settings: TR-UAS-bla HEK293, beta-lactamase ratio, antagonist mode, 18 h
How it was run: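 TR-UAS-bla GripTite HEK293 cells in 2% charcoal/dextran FBS medium; compounds 0.59 nM to 92 uM with T3 at 0.4nM final, 18 h at 37 C. Beta-lactamase read by CCF4 fluorescence (460/530 nm); Hill fits gave IC50 and efficacy.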

[13] = qHTS assay for small molecule agonists of the antioxidant response element (ARE) signaling pathway (AID 651741; active means well fitted activation curve with a large enough effect in the signal ratio; the % refers to the signal ratio; further: potency means the concentration at half of the fitted maximal effect; on activation: % of control where 0% means no effect)
How it was run: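 Stably integrated ARE-beta-lactamase reporter HepG2 cells; 16 h compound incubation, 37 C; LiveBLAzer FRET substrate 2 h at room temperature; fluorescence intensity.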

[14] = qHTS assay for small molecule activators of the p53 signaling pathway (AID 651743; active means well fitted activation curve with a large enough effect in the signal ratio, not every such curve was filed as active; the % refers to the signal ratio; further: series mostly up to about 92 µM; % of control where 0% means no effect); settings: HCT-116 p53RE-bla, beta-lactamase FRET ratio, 16 h; activation: stronger effect = higher value
How it was run: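 Following 16 hours of compound exposure at 37 C, HCT-116 cells bearing the p53RE-bla reporter were loaded with LiveBLAzer B/G FRET substrate for 2 hours at room temperature and fluorescence intensity was recorded.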

[15] = qHTS assay for small molecule activators of the nuclear factor-kappa B (NF-kB) signaling pathway (AID 651749; active means well fitted activation curve with a large enough effect in the signal ratio; the % refers to the signal ratio; further: series mostly up to about 77 µM; % of control where 0% means no effect); settings: NF-kB-bla ME-180 cells, beta-lactamase FRET ratio, 16 h; activation: stronger effect = higher value
How it was run: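 In this qHTS format, compounds acting as activators increase NF-kB-driven beta-lactamase in ME-180 cells, measured as disrupted FRET after 16 hr exposure at 37C and 5% CO2.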

[16] = qHTS assay for environmental chemicals that activate the Aryl hydrocarbon Receptor (AhR) signaling pathway (AID 651777; active means well fitted curve in the direction sought with a large enough effect; an effect the other way counts as inactive or inconclusive; further: % of control where 0% means no effect; nearly all actives have a fitted effect of over 15% in size); settings: 1A2-DRE human hepatoma cells, luciferase, 24 h; activation: stronger effect = higher value
How it was run: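 Stable CYP1A2 promoter/DRE-luciferase human hepatoma line treated 24 hr; One-Glo luminescence, 30 min RT.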

[17] = target: Peroxisome proliferator-activated receptor alpha (Homo sapiens) (UniProt Q07869); test: qHTS assay for small molecule agonists of the peroxisome proliferator-activated receptor alpha (PPARalpha) signaling pathway (AID 651778; active means well fitted curve in the direction sought with a large enough effect; an effect the other way counts as inactive or inconclusive; further: % of control where 0% means no effect); settings: PathHunter PPARalpha complementation, chemiluminescence, 6 h; max response: stronger effect = higher value
Sequence of Peroxisome proliferator-activated receptor alpha (Homo sapiens) (Q07869 whole entry, looked up, the tested form may be a part): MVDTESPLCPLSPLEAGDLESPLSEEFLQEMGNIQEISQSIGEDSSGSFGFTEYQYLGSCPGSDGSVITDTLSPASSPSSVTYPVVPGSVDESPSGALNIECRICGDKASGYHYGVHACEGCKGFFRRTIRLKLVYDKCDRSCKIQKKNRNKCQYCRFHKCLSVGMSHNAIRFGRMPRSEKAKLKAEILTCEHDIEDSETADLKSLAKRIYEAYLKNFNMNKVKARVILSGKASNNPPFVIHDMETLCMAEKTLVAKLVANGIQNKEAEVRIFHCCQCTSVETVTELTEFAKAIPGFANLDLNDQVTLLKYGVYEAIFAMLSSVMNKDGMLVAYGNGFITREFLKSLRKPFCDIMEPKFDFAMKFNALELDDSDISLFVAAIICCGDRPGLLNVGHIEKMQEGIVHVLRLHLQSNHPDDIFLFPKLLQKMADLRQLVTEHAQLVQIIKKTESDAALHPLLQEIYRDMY
How it was run: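 Enzyme-fragment complementation assay in which ligand-bound PPARalpha translocates and forms an active enzyme that generates chemiluminescence. Cells were plated overnight, exposed to compound for 6 hr at 37 C, and then given detection reagent for 60 min at room temperature.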

[18] = qHTS assay for small molecule agonists of the antioxidant response element (ARE) signaling pathway measured by Nrf2-dependant transcriptional activity (AID 720636; active means well fitted curve in the direction sought with a large enough effect in the repeat runs; an effect the other way counts as inactive or inconclusive;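 further: HepG2 cells with an ARE-driven luciferase reporter; % of control where 0% means no effect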)
How it was run: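 Reporter gene assay, HepG2 ARE-luc: 16 hr compound, 37 C, 5% CO2; read-out luciferase luminescence.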

[19] = qHTS assay for small molecule agonists of the antioxidant response element (ARE) signaling pathway measured by Nrf2-dependant transcriptional activity - cell viability counter screen (AID 720653; active means well fitted curve in the direction sought with a large enough effect in the repeat runs; an effect the other way counts as inactive or inconclusive; further: on the % scale 0 is the no-effect control and ±100 the full control effect); settings: ARE-bla HepG2 viability, CellTiter-Glo ATP luminescence, 16 h; max response: stronger effect = lower value
How it was run: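 ARE-bla HepG2 cells treated with compounds for 16 h at 37C; this counter screen measures viability as intracellular ATP by CellTiter-Glo luminescence after 30 min at room temperature.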

[20] = qHTS assay for cell viability of HEK293 cells (AID 743288; active means well fitted curve in the direction sought with a large enough effect; an effect the other way counts as inactive or inconclusive; further: on the % scale 0 is the no-effect control and ±100 the full control effect; nearly all actives have a fitted effect of over 50% in size); settings: ATP luminescence (CellTiter-Glo), 18 h; max response: stronger effect = lower value
How it was run: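 ATP luminescence (CellTiter-Glo) reports metabolically competent cell number after parental HEK293 cells, 2,000/well, were treated with DMSO-dissolved compounds for 18 h at 37 C; reagent incubation 30 min, room temperature.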

[21] = qHTS assay for cell viability of the p53RE-bla HCT-116 cell line (AID 743292; active means well fitted curve in the direction sought with a large enough effect; an effect the other way counts as inactive or inconclusive; further: on the % scale 0 is the no-effect control and ±100 the full control effect; nearly all actives have a fitted effect of over 55% in size)
How it was run: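 Readout: CellTiter-Glo luminescence after 30 min RT. Treatment: compounds in DMSO, 16 h, 37 C. Cells: CellSensor p53RE-bla HCT-116, 4,000/well, preincubated 5 h.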

[22] = target: Peroxisome proliferator-activated receptor gamma (Homo sapiens) (UniProt P37231); test: qHTS assay for small molecule agonists of peroxisome proliferator-activated receptor gamma signaling (AID 588536; active means well fitted curve in the direction sought with a large enough effect in the signal ratio, with a control signal flat, not every such curve was filed as active; the % refers to the signal ratio;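 further: 0% = DMSO basal wells and 100% = rosiglitazone at 2 µM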)
Sequence of Peroxisome proliferator-activated receptor gamma (Homo sapiens) (P37231 whole entry, looked up): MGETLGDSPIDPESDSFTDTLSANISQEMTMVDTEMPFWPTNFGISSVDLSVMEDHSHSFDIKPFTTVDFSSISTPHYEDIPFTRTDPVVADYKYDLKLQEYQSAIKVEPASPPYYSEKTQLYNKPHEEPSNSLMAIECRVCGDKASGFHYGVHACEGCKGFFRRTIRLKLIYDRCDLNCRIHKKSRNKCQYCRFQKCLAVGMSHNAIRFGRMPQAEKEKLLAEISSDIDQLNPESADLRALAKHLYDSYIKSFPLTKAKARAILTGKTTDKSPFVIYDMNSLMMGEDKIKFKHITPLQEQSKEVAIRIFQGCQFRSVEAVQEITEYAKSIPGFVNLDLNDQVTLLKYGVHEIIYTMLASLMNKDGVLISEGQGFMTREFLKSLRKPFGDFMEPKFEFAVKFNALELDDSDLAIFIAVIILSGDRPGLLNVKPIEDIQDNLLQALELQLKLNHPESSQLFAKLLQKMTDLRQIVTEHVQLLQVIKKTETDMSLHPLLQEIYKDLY
How it was run: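 Cells were plated and held 6–6.5 h at 37 C, then compounds were added as a titration series. After a further 16 h, CCF4 dye was loaded for 2 h at room temperature and emission at 460/530 nm recorded.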

[23] = qHTS assay for small molecule antagonists of retinoid X receptor alpha signaling (AID 588546; active means well fitted inhibition curve with a large enough effect in the signal ratio, with a control signal flat, not every such curve was filed as active; the % refers to the signal ratio); settings: HEK293T RXRa-UAS-bla, beta-lactamase ratio, antagonist mode; measured here: W530 green channel, cytotoxicity proxy
How it was run: (§2)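 Beta-lactamase reporter inhibition, read as CCF4 fluorescence ratio (ex 405, em 460/530 nm) after 2 h at RT. HEK293T UAS-bla cells, 2500/well, were stimulated with 9-cis-RA at 500 or 100 nM final alongside test compound for 18 h at 37 C.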

[24] = target: Retinoic acid receptor RXR-alpha (Homo sapiens) (UniProt P19793); test: as above; settings: HEK293T RXRa-UAS-bla, beta-lactamase ratio, antagonist mode
How it was run: as §2

[25] = target: Nuclear receptor subfamily 1 group I member 2 (Rattus norvegicus) (UniProt Q9R1A7); test: qHTS assay for small molecule activators of the rat pregnane X receptor (rPXR) signaling pathway (AID 651751; call rule not given here; further: 0% is about no effect); settings: rPXR reporter cells, luciferase (One-Glo), 24 h
Sequence of Nuclear receptor subfamily 1 group I member 2 (Rattus norvegicus) (Q9R1A7 whole entry, looked up): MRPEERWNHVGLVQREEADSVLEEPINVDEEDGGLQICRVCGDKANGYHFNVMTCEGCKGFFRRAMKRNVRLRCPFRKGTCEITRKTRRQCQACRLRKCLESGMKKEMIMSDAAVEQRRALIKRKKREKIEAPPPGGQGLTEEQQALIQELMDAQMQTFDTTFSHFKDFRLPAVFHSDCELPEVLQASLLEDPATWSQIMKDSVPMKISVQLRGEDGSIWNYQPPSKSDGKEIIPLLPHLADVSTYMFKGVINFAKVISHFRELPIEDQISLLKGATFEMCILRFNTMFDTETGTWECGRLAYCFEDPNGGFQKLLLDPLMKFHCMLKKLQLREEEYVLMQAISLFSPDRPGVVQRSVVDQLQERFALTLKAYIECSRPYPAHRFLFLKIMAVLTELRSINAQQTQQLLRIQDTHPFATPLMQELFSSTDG

[26] = qHTS assay for small molecule activators of the human pregnane X receptor (PXR) signaling pathway (AID 720659; call rule not given here; further: 0% is about no effect)
[27] = target: Peroxisome proliferator-activated receptor gamma (Homo sapiens) (UniProt P37231); test: qHTS assay for small molecule antagonists of peroxisome proliferator-activated receptor gamma signaling (AID 588537; active means well fitted inhibition curve with a large enough effect in the signal ratio, with a control signal flat, not every such curve was filed as active; the % refers to the signal ratio;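 further: reporter cells co-stimulated with 50 nM rosiglitazone agonist during compound treatment; % of control where 0% means no effect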)
How it was run: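 Fluorescence at 460 and 530 nm (405 nm excitation) reported beta-lactamase cleavage of CCF4 after 2 h room-temperature loading. HEK293 reporter cells in 1% charcoal/dextran-treated FBS had received compound and rosiglitazone for 16 h.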

Sequence of Bile acid receptor (Homo sapiens) (Q96RI1 whole entry, looked up): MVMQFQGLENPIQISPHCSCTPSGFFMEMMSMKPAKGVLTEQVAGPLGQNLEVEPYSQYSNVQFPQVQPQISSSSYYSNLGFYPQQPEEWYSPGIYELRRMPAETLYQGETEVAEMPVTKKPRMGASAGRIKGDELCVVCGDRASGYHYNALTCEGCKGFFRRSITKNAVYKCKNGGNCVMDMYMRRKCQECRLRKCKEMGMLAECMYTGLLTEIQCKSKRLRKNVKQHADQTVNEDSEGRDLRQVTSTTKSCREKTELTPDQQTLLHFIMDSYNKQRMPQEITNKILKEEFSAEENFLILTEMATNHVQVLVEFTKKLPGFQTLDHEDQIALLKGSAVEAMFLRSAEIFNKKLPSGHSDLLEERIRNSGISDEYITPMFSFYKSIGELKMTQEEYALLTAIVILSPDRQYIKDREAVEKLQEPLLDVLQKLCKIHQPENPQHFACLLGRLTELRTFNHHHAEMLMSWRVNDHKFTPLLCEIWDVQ

CN/C(=N/[N+](=O)[O-])NCC1CCOC1 (stereo not given)
22.2%: max response [5]
inactive: Potency [1] | activation [2] -2.75% | activation [3] 0.122% | outcome [4] | Potency [6] | Potency [7] | outcome [8] | Potency [10] | Potency [11] | activity change % (negative = inhibition) [12] -1.83% | Potency [13] | activation [14] 3.08% | activation [15] -0.877% | activation [16] -0.372% | max response [17] -0.384% | Potency [18] | max response [19] -9.26% | max response [20] -6.54% | Potency [21]
-9.02%: max response [9]

CC1(C(=O)Nc2ccc(O)c(Cl)c2Cl)CCCCC1
11.8%: max response [5]
inactive: Potency [1] | outcome [4] | Potency [6] | Potency [22] | Potency [7] | outcome [8] | Potency [10] | Potency [11] | max response [24] -4.55% | activity change % (negative = inhibition) [12] 15.7% | activation [14] 0.119% | activation [16] 0.158% | max response [17] 3.06% | max response [19] 4.3% | max response [20] -8.66% | Potency [21] | max response [25] 1.26%
-10.8%: max response [9]
active: Potency [13] 30.6 µM
-23.6%: max response [23]

CCCSP(=O)(OCC)Oc1ccc(Br)cc1Cl (stereo not given)
inactive: Potency [1] | activation [2] 3.54% | outcome [4] | Potency [22] | Potency [7] | outcome [8] | Potency [10] | Potency [11] | activity change % (negative = inhibition) [12] 3.3% | activation [14] 3.94% | activation [15] 0.74% | max response [17] -0.001% | Potency [18] | max response [19] -7.9% | max response [20] -22.2% | Potency [21] | max response [25] 7.3% | outcome [26]
5.89%: max response [5]
0.651%: max response [9]

CCOc1nc(F)cc2nc(S(=O)(=O)Nc3c(Cl)cccc3Cl)nn12
3.57%: max response [9]
inactive: Potency [1] | activation [2] -0.748% | activation [3] 0.859% | outcome [4] | Potency [27] | Potency [7] | outcome [8] | Potency [10] | Potency [11] | max response [24] -25.7% | activity change % (negative = inhibition) [12] -10.3% | activation [14] 1.78% | activation [15] 0.211% | activation [16] -0.921% | max response [17] -2.41% | Potency [18] | max response [19] -9.33% | max response [20] -11.2% | Potency [21] | max response [25] 1.99% | outcome [26]
23.2%: max response [5]
6.95%: max response [23]

O=c1oc2cc(O)ccc2c2oc3cc(O)ccc3c12
inactive: activation [2] 8.73%

O=C=Nc1ccc(Cl)c(Cl)c1
inactive: activation [2] 2.96%

Cc1cc(C2CC2)nc(Nc2ccccc2)n1
-2.59%: max response [23]
7.71%: max response [9]
1.7%: max response [5]
inactive: Potency [1] | activation [2] -4.1% | Potency [6] | Potency [22] | Potency [27] | Potency [7] | Potency [10] | Potency [11] | max response [24] -23.3% | activity change % (negative = inhibition) [12] -20% | max response [17] 5.58% | max response [19] 0.0652% | Potency [21]
active: Potency [13] 54.5 µM
